Measurements: PubChem BioAssay AID1159580 (chemical genetic matrix, 2015)
Among all 5,500 compounds or so, about 2,000 (36%) were called active. Another 18% or so got no clear call; they are omitted. Rule as the data show it: active = normalized growth mostly below about 0.91 (no sharp cut-off); inconclusive = no clear call, values can overlap the other calls; inactive = mostly above about 0.92. Some of the results follow.

Assay: chemical genetic growth profiling, strain panel (AID 1159580);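 also: tested at 20 µM; growth read once vehicle control cultures reached saturation at 30 °C; 1 = growth at the plate median or of vehicle wells; lower values mean less growth of the strain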
Details: growth OD

Measured: normalized growth

CCC1OC(=O)[C@H](C)C(=O)[C@H](C)[C@@H](OC2O[C@H](C)C[C@H](N(C)C)[C@H]2O)[C@](C)(OC)C2(CCCn3cnc(-c4cccnc4)c3)C[C@@H](C)C(=O)[C@H](C)[C@H]3N(C2)C(=O)O[C@]13C (some centres undefined)
inactive: S. cerevisiae deletion strains, locus YJR043C, strain POL32, stronger effect = lower value 0.994 | S. cerevisiae deletion strains, locus YJR075W, strain HOC1, stronger effect = lower value 0.99 | S. cerevisiae deletion strains, locus YKL009W, strain mrt4, stronger effect = lower value 1.01 | S. cerevisiae deletion strains, locus YKL068W, stronger effect = lower value 1.01 | S. cerevisiae deletion strains, locus YKL085W, strain MDH1 (second series), stronger effect = lower value 0.998 | S. cerevisiae deletion strains, locus YKL085W, strain MDH1, stronger effect = lower value 0.998 | S. cerevisiae deletion strains, locus YKL160W, strain elf1, stronger effect = lower value 0.994 | S. cerevisiae deletion strains, locus YKL190W, strain CNB1, stronger effect = lower value 1 | S. cerevisiae deletion strains, locus YKR001C, strain vps1, stronger effect = lower value 0.997 | S. cerevisiae deletion strains, locus YKR026C, strain gcn3, stronger effect = lower value 0.989 | S. cerevisiae deletion strains, locus YKR091W, strain srl3, stronger effect = lower value 0.985 | S. cerevisiae deletion strains, locus YLL001W, strain dnm1, stronger effect = lower value 0.984 | S. cerevisiae deletion strains, locus YLL026W, stronger effect = lower value 0.988 | S. cerevisiae deletion strains, locus YLL041C, strain sdh2, stronger effect = lower value 0.977 | S. cerevisiae deletion strains, locus YLR027C, strain aat2, stronger effect = lower value 0.99 | S. cerevisiae deletion strains, locus YLR039C, strain RIC1, stronger effect = lower value 1.02 | S. cerevisiae deletion strains, locus YLR058C, strain SHM2, stronger effect = lower value 1 | S. cerevisiae deletion strains, locus YLR102C, strain apc9, stronger effect = lower value 0.997 | S. cerevisiae deletion strains, locus YLR221C, strain rsa3, stronger effect = lower value 0.973 | S. cerevisiae deletion strains, locus YLR258W, strain gsy2, stronger effect = lower value 0.983 | S. cerevisiae deletion strains, locus YLR262C, strain YPT6 (second series), stronger effect = lower value 0.978 | S. cerevisiae deletion strains, locus YLR262C, strain YPT6, stronger effect = lower value 1.04 | S. cerevisiae deletion strains, locus YLR268W, strain sec22, stronger effect = lower value 0.98 | S. cerevisiae deletion strains, locus YLR320W, strain mms22, stronger effect = lower value 0.975 | S. cerevisiae deletion strains, locus YLR330W, strain CHS5, stronger effect = lower value 1 | S. cerevisiae deletion strains, locus YLR342W, strain FKS1 (second series), stronger effect = lower value 0.999 | S. cerevisiae deletion strains, locus YLR342W, strain FKS1, stronger effect = lower value 1.01 | S. cerevisiae deletion strains, locus YLR357W, strain rsc2, stronger effect = lower value 0.935 | S. cerevisiae deletion strains, locus YLR370C, strain arc18, stronger effect = lower value 0.985 | S. cerevisiae deletion strains, locus YLR371W, strain rom2, stronger effect = lower value 1.01 | S. cerevisiae deletion strains, locus YLR384C, strain iki3, stronger effect = lower value 0.995 | S. cerevisiae deletion strains, locus YLR418C, strain cdc73, stronger effect = lower value 0.979 | S. cerevisiae deletion strains, locus YML016C, strain PPZ1, stronger effect = lower value 1.01 | S. cerevisiae deletion strains, locus YML032C, strain rad52, stronger effect = lower value 1.01 | S. cerevisiae deletion strains, locus YML120C, strain ndi1, stronger effect = lower value 0.966 | S. cerevisiae deletion strains, locus YML124C, strain tub3, stronger effect = lower value 1.01 | S. cerevisiae deletion strains, locus YMR058W, strain fet3, stronger effect = lower value 0.974 | S. cerevisiae deletion strains, locus YMR078C, strain ctf18, stronger effect = lower value 1.01 | S. cerevisiae deletion strains, locus YMR125W, strain sto1, stronger effect = lower value 1.01 | S. cerevisiae deletion strains, locus YMR129W, stronger effect = lower value 0.974 | S. cerevisiae deletion strains, locus YMR205C, strain PFK2, stronger effect = lower value 0.996 | S. cerevisiae deletion strains, locus YMR223W, strain ubp8, stronger effect = lower value 1 | S. cerevisiae deletion strains, locus YMR231W, strain pep5, stronger effect = lower value 0.98 | S. cerevisiae deletion strains, locus YMR263W, strain SAP30, stronger effect = lower value 1 | S. cerevisiae deletion strains, locus YMR307W, strain GAS1, stronger effect = lower value 0.93 | S. cerevisiae deletion strains, locus YNL067W, strain RPL9B, stronger effect = lower value 1.01 | S. cerevisiae deletion strains, locus YNL071W, strain lat1, stronger effect = lower value 0.99 | S. cerevisiae deletion strains, locus YNL128W, strain TEP1, stronger effect = lower value 1.01 | S. cerevisiae deletion strains, locus YNL153C, strain GIM3, stronger effect = lower value 1.01 | S. cerevisiae deletion strains, locus YNL209W, strain ssb2, stronger effect = lower value 0.986 | S. cerevisiae deletion strains, locus YNL233W, strain BNI4, stronger effect = lower value 1.01 | S. cerevisiae deletion strains, locus YNL248C, strain rpa49, stronger effect = lower value 0.946 | S. cerevisiae deletion strains, locus YNL250W, strain rad50, stronger effect = lower value 0.992 | S. cerevisiae deletion strains, locus YNL271C, strain bni1, stronger effect = lower value 0.997 | S. cerevisiae deletion strains, locus YNL298W, strain CLA4, stronger effect = lower value 0.995 | S. cerevisiae deletion strains, locus YNL307C, strain MCK1, stronger effect = lower value 1.01 | S. cerevisiae deletion strains, locus YNL322C, strain KRE1 (second series), stronger effect = lower value 0.968 | S. cerevisiae deletion strains, locus YNL322C, strain KRE1, stronger effect = lower value 1 | S. cerevisiae deletion strains, locus YNR049C, strain mso1, stronger effect = lower value 0.958 | S. cerevisiae deletion strains, locus YNR052C, strain pop2, stronger effect = lower value 1.01 | S. cerevisiae deletion strains, locus YOL006C, strain TOP1, stronger effect = lower value 1 | S. cerevisiae deletion strains, locus YOL012C, strain htz1 1.16 | S. cerevisiae deletion strains, locus YOL147C, strain pex11, stronger effect = lower value 1 | S. cerevisiae deletion strains, locus YOR001W, strain rrp6, stronger effect = lower value 1 | S. cerevisiae deletion strains, locus YOR061W, strain CKA2, stronger effect = lower value 1.01 | S. cerevisiae deletion strains, locus YOR069W, strain VPS5, stronger effect = lower value 1.01 | S. cerevisiae deletion strains, locus YOR070C, strain gyp1, stronger effect = lower value 0.984 | S. cerevisiae deletion strains, locus YOR080W, strain dia2, stronger effect = lower value 0.968 | S. cerevisiae deletion strains, locus YOR083W, strain WHI5, stronger effect = lower value 1.01 | S. cerevisiae deletion strains, locus YOR106W, strain vam3, stronger effect = lower value 0.994 | S. cerevisiae deletion strains, locus YOR136W, strain idh2, stronger effect = lower value 1.01 | S. cerevisiae deletion strains, locus YOR144C, strain elg1, stronger effect = lower value 1 | S. cerevisiae deletion strains, locus YOR184W, strain ser1, stronger effect = lower value 0.996 | S. cerevisiae deletion strains, locus YOR265W, strain rbl2, stronger effect = lower value 0.996 | S. cerevisiae deletion strains, locus YOR270C, strain vph1, stronger effect = lower value 0.963 | S. cerevisiae deletion strains, locus YOR290C, strain snf2, stronger effect = lower value 0.963 | S. cerevisiae deletion strains, locus YOR316C, strain cot1, stronger effect = lower value 0.998 | S. cerevisiae deletion strains, locus YPL051W, strain arl3, stronger effect = lower value 1 | S. cerevisiae deletion strains, locus YPL055C, strain LGE1, stronger effect = lower value 1.02 | S. cerevisiae deletion strains, locus YPL078C, strain atp4, stronger effect = lower value 0.984 | S. cerevisiae deletion strains, locus YPL106C, strain sse1, stronger effect = lower value 0.943 | S. cerevisiae deletion strains, locus YPL240C, strain hsp82, stronger effect = lower value 0.986 | S. cerevisiae deletion strains, locus YPL241C, strain CIN2, stronger effect = lower value 1 | S. cerevisiae deletion strains, locus YPR119W, strain clb2, stronger effect = lower value 1 | S. cerevisiae deletion strains, locus YPR141C, strain kar3, stronger effect = lower value 1 | S. cerevisiae deletion strains, locus YPR163C, strain tif3, stronger effect = lower value 1.01 | S. cerevisiae deletion strains, locus YPR167C, strain met16, stronger effect = lower value 1 | S. cerevisiae deletion strains, strain wtn01, stronger effect = lower value 0.977 | S. cerevisiae strains, strain wild type, stronger effect = lower value 0.999
